According to PubChem BioAssay (NCATS):
Records with an inconclusive call do not appear. Calls of active or inactive are those of the source. Calls follow the shape of the dose curve; as a rule, active = well fitted curve in the direction sought with a large enough effect; inconclusive = small, poorly fitted or top-dose-only effect, or another doubt; inactive = no such curve, though single readings can be large; an effect the other way counts as inactive or inconclusive.

Assays:
[1] = qHTS of pediatric cancer cell lines to identify multiple opportunities for drug repurposing: Primary screen for NB-EBc1 cells (AID 1347095); also: potency is read from the fitted curve at half-maximal effect;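 as to activity change, negative = cytotoxic: plate controls were DMSO neutral control for no effect and bortezomib for full effect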
Method in brief: (§1)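 Cells seeded at 500-1,000 cells/well in growth media, rested 5 hours at 37 degrees C, 5% CO2, then dosed; MIPE compounds at 11-point (from 0.78 nM) and NPC at 8-point (from 0.59 nM) final concentrations. Viability by CellTiter-Glo luminescence after 48 hours.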

[2] = qHTS of pediatric cancer cell lines to identify multiple opportunities for drug repurposing: Primary screen for U-2 OS cells (AID 1347096);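 also: plate controls were DMSO wells for no effect and bortezomib positive control wells for full effect; nearly all actives have a fitted effect of over 50% in size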
Method in brief: (§2)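 Viability after 48 h compound treatment at 37C, 500-1,000 cells/well, read as ATP luminescence with CellTiter-Glo. Primary screens used 11-point (MIPE, 0.78 nM-46 µM) or 8-point (NPC, 0.59 nM-46 µM) final concentrations; follow-up screens used 11-point dilutions.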

[3] = qHTS of pediatric cancer cell lines to identify multiple opportunities for drug repurposing: Primary screen for SK-N-SH cells (AID 1347098); also: nearly all actives have a fitted effect of over 65% in size; also: potency is read from the fitted curve at half-maximal effect;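 as to activity change, negative = cytotoxic: DMSO served as neutral control and bortezomib at 2.3 µM as positive control; % is scaled to controls: 0 for no effect and ±100 for the full control effect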
Method in brief: (§3)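 Cells (500-1,000/well) rested 5 h, then received compounds for 48 h; metabolically active cells were measured by CellTiter-Glo luminescence. Final concentrations spanned up to 46 µM (MIPE, 11-point) or 0.59 nM-46 µM (NPC, 8-point) in primary screens, 11-point in follow-ups.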

[4] = qHTS of pediatric cancer cell lines to identify multiple opportunities for drug repurposing: Primary screen for LAN-5 cells (AID 1347100); also: potency is read from the fitted curve at half-maximal effect;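 as to activity change, negative = cytotoxic: plate controls were DMSO neutral control for no effect and bortezomib positive control for full effect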
Method in brief: as §2

[5] = qHTS of pediatric cancer cell lines to identify multiple opportunities for drug repurposing: Primary screen for OHS-50 cells (AID 1347103); also: nearly all actives have a fitted effect of over 40% in size; also: potency is read from the fitted curve at half-maximal effect;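 as to activity change, negative = cytotoxic: plate controls were DMSO neutral control for no effect and bortezomib positive control for full effect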
Method in brief: as §3

[6] = qHTS of pediatric cancer cell lines to identify multiple opportunities for drug repurposing: Primary screen for MG 63 (6-TG R) cells (AID 1347105); also: % is scaled to controls: 0 for no effect and ±100 for the full control effect; nearly all actives have a fitted effect of over 50% in size
Method in brief: as §1

[7] = qHTS of pediatric cancer cell lines to identify multiple opportunities for drug repurposing: Primary screen for control Hh wild type fibroblast cells (AID 1347106);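 also: series mostly up to about 46 µM; % is scaled to controls: 0 for no effect and ±100 for the full control effect; a drop in luminescence marks cytotoxicity and a rise apparent proliferation; nearly all actives have a fitted effect of over 55% in size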
Method in brief: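 Cells (500-1,000/well) in growth media were settled 5 h at 37 degrees C, then given compounds for 48 h. Viability was read as CellTiter-Glo luminescence. Primary runs used MIPE at 11 points (0.78 nM-46 µM) and NPC at 8 points (0.59 nM-46 µM); follow-ups used 11 points.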

[8] = qHTS of pediatric cancer cell lines to identify multiple opportunities for drug repurposing: Primary screen for Rh30 cells (AID 1347107); also: nearly all actives have a fitted effect of over 75% in size; also: potency is read from the fitted curve at half-maximal effect; as to activity change, negative = cytotoxic: series mostly up to about 46 µM; % is scaled to controls: 0 for no effect and ±100 for the full control effect
Method in brief: as §2

[9] = qHTS of pediatric cancer cell lines to identify multiple opportunities for drug repurposing: Primary screen for Rh41 cells (AID 1347108); also: nearly all actives have a fitted effect of over 70% in size; also: potency is read from the fitted curve at half-maximal effect;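 as to activity change, negative = cytotoxic: series mostly up to about 46 µM; luminescence drop marks cytotoxic hits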
Method in brief: as §1

[10] = qHTS of pediatric cancer cell lines to identify multiple opportunities for drug repurposing: Primary screen for NB1643 cells (AID 1347099); also: nearly all actives have a fitted effect of over 50% in size; also: potency is read from the fitted curve at half-maximal effect;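 as to activity change, negative = cytotoxic: plate controls were DMSO neutral control for no effect and bortezomib positive control for full effect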
Method in brief: as §1

[11] = qHTS of pediatric cancer cell lines to identify multiple opportunities for drug repurposing: Primary screen for Rh18 cells (AID 1347102); also: nearly all actives have a fitted effect of over 65% in size; also: potency is read from the fitted curve at half-maximal effect; as to activity change, negative = cytotoxic: % is scaled to controls: 0 for no effect and ±100 for the full control effect
Method in brief: as §2

[12] = qHTS of pediatric cancer cell lines to identify multiple opportunities for drug repurposing: Primary screen for RD cells (AID 1347104); also: nearly all actives have a fitted effect of over 55% in size; also: potency is read from the fitted curve at half-maximal effect;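 as to activity change, negative = cytotoxic: plate controls were DMSO for no effect and bortezomib for full effect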
Method in brief: as §1

[13] = qHTS of pediatric cancer cell lines to identify multiple opportunities for drug repurposing: Primary screen for Saos-2 cells (AID 1347097); also: nearly all actives have a fitted effect of over 40% in size; also: potency is read from the fitted curve at half-maximal effect; as to activity change, negative = cytotoxic: % is scaled to controls: 0 for no effect and ±100 for the full control effect
Method in brief: as §1

[14] = qHTS of pediatric cancer cell lines to identify multiple opportunities for drug repurposing: Primary screen for BT-12 cells (AID 1347101); also: nearly all actives have a fitted effect of over 25% in size; also: potency is read from the fitted curve at half-maximal effect;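 as to activity change, negative = cytotoxic: plate controls were DMSO for no effect and bortezomib positive control for full effect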
Method in brief: as §3

[15] = qHTS of pediatric cancer cell lines to identify multiple opportunities for drug repurposing: Confirmatory screen for NB1643 cells (AID 1347109); also: potency is read from the fitted curve at half-maximal effect; nearly all actives have a fitted effect of over 45% in size
Method in brief: as §2

[16] = qHTS of pediatric cancer cell lines to identify multiple opportunities for drug repurposing: Confirmatory screen for LAN-5 cells (AID 1347113); also: potency is read from the fitted curve at half-maximal effect; nearly all actives have a fitted effect of over 65% in size
Method in brief: as §2

[17] = qHTS of pediatric cancer cell lines to identify multiple opportunities for drug repurposing: Confirmatory screen for DAOY cells (AID 1347114); also: nearly all actives have a fitted effect of over 65% in size; also: potency is read from the fitted curve at half-maximal effect
Method in brief: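 Viability measured as metabolically active cells via CellTiter-Glo luminescence following 48 hours of compound exposure, 11-point dilutions in confirmatory testing. 500-1,000 cells/well plated 5 hours before dosing; controls were DMSO and 2.3 µM bortezomib.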

[18] = qHTS of pediatric cancer cell lines to identify multiple opportunities for drug repurposing: Confirmatory screen for SK-N-MC cells (AID 1347111);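 also: potency is read from the fitted curve at half-maximal effect; cells exposed to compound for 48 h before the readout; nearly all actives have a fitted effect of over 70% in size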
Method in brief: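 SK-N-MC cells at 500-1,000 cells/well in growth media were pre-incubated 5 h, then exposed to compounds at 11-point dilutions for 48 h at 37 degrees C, 5% CO2. Viability was read as CellTiter-Glo luminescence.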

CN1CCCN(C(c2ccccc2)c2ccc(Cl)cc2)CC1 (centres undefined)
active: Potency [3] 15.4 µM | Potency [4] 15 µM | Potency [5] 30.9 µM
inactive: Potency [1] | Potency [2] | Potency [6] | Potency [7] | Potency [8] | Potency [9]

CC1CCCCN1CCCOC(=O)c1ccc(OC2CCCCC2)cc1 (centres undefined)
inactive: Potency [1] | Potency [2] | Potency [10] | Potency [4] | Potency [11] | Potency [12] | Potency [6] | Potency [7] | Potency [9]
active: Potency [5] 24.6 µM

CCCCCCCCCCCC[N+](C)(C)Cc1ccccc1
active: Potency [13] 4.73 µM | Potency [3] 15.4 µM | Potency [10] 6.68 µM | Potency [14] 4.37 µM | Potency [11] 2.11 µM | Potency [5] 1.74 µM | Potency [12] 9.44 µM | Potency [8] 18.8 µM | Potency [9] 21.1 µM
inactive: Potency [1] | Potency [4]

CN(C)CCOC1=Cc2ccccc2Sc2ccc(Cl)cc21
active: Potency [5] 24.6 µM
inactive: Potency [1] | Potency [2] | Potency [10] | Potency [4] | Potency [11] | Potency [7] | Potency [8] | Potency [9]

C=CCNc1nc(NCC=C)nc(N2CCN(C(c3ccc(F)cc3)c3ccc(F)cc3)CC2)n1
inactive: Potency [1] | Potency [2] | Potency [3] | Potency [10] | Potency [4] | Potency [6] | Potency [7] | Potency [8] | Potency [9]

O=C(NN1CCCC1)NS(=O)(=O)c1ccc(Cl)cc1
inactive: Potency [1] | Potency [13] | Potency [3] | Potency [10] | Potency [4] | Potency [14] | Potency [11] | Potency [5] | Potency [12] | Potency [6] | Potency [7] | Potency [8] | Potency [9]

c1ccc2occc2c1
inactive: Potency [1] | Potency [2] | Potency [4] | Potency [14] | Potency [11] | Potency [5] | Potency [12] | Potency [7] | Potency [8] | Potency [9]

CC(COc1ccccc1)NN (centres undefined)
inactive: Potency [1] | Potency [2] | Potency [3] | Potency [4] | Potency [14] | Potency [11] | Potency [5] | Potency [12] | Potency [6] | Potency [7] | Potency [8] | Potency [9]

COc1ccc(-n2nc(CCC(=O)N(C)O)cc2-c2ccc(Cl)cc2)cc1
active: Potency [1] 21.1 µM | Potency [5] 19.5 µM
inactive: Potency [2] | Potency [10] | Potency [11] | Potency [6]

C[C@H]1C[C@H]2[C@@H]3CCC4=CC(=O)C=C[C@]4(C)[C@H]3C(=O)C[C@]2(C)[C@@]1(O)C(=O)CO
active: Potency [15] 2.61 µM | Potency [16] 2.93 µM
inactive: Potency [1] | Potency [13] | Potency [3] | Potency [10] | Potency [4] | Potency [14] | Potency [11] | Potency [5] | Potency [12] | Potency [6] | Potency [7] | Potency [8] | Potency [9] | Potency [17]

N#CC1(c2ccc(F)cc2)CCC(=O)CC1
inactive: Potency [1] | Potency [13] | Potency [3] | Potency [10] | Potency [4] | Potency [14] | Potency [11] | Potency [5] | Potency [12] | Potency [6] | Potency [8] | Potency [9]

Cc1nc(C2CCCCC2)c(-c2ccc(S(N)(=O)=O)c(F)c2)o1
inactive: Potency [1] | Potency [2] | Potency [10] | Potency [4] | Potency [11] | Potency [12] | Potency [6] | Potency [7] | Potency [8] | Potency [9]

CC(C)=CCC/C(C)=C/CC/C(C)=C/C(=O)OCC(=O)[C@@]1(O)CC[C@H]2[C@@H]3CCC4=CC(=O)C=C[C@]4(C)[C@H]3[C@@H](O)C[C@@]21C
inactive: Potency [2] | Potency [3] | Potency [10] | Potency [11] | Potency [12] | Potency [6] | Potency [7] | Potency [8] | Potency [9]
active: Potency [1] 21.1 µM | Potency [4] 13.3 µM | Potency [15] 23.3 µM | Potency [18] 18.5 µM | Potency [17] 20.8 µM

NCC[C@H](O)C(=O)N[C@@H]1C[C@H](N)[C@@H](O[C@H]2O[C@H](CN)[C@@H](O)[C@H](O)[C@@H]2O)[C@H](O)[C@@H]1O[C@H]1O[C@H](CO)[C@@H](O)[C@H](N)[C@@H]1O
inactive: activity change, negative = cytotoxic [1] 17.9% [at 0.597 µM] | activity change, negative = cytotoxic [13] 9.12% [at 0.597 µM] | activity change, negative = cytotoxic [3] -13.1% [at 0.741 µM] | activity change, negative = cytotoxic [10] 2.83% [at 0.597 µM] | activity change, negative = cytotoxic [4] 0.172% [at 0.597 µM] | activity change, negative = cytotoxic [14] 5.54% [at 0.745 µM] | activity change, negative = cytotoxic [11] 1.72% [at 0.597 µM] | activity change, negative = cytotoxic [5] 17.5% [at 0.73 µM] | activity change, negative = cytotoxic [12] 8.3% [at 0.597 µM] | activity change, negative = cytotoxic [6] -9.26% [at 0.597 µM] | activity change, negative = cytotoxic [7] -6.47% [at 0.597 µM] | activity change, negative = cytotoxic [8] 20.7% [at 0.597 µM] | activity change, negative = cytotoxic [9] 34.1% [at 0.597 µM]

CC(C)(C)c1ccc(O)c(O)c1
active: Potency [1] 6.11 µM | Potency [13] 48.6 µM | Potency [3] 25 µM | Potency [10] 17.2 µM | Potency [4] 19.3 µM | Potency [14] 25.2 µM | Potency [12] 8.63 µM

O=C(CO)[C@@H](O)[C@H](O)[C@@H](O)CO
inactive: Potency [1] | Potency [13] | Potency [3] | Potency [10] | Potency [4] | Potency [14] | Potency [11] | Potency [5] | Potency [7] | Potency [8] | Potency [9]

CC(C)C(=O)OCc1cccc(OC(=O)[C@@H]2N3C(=O)[C@@H](NC(=O)Cc4ccccc4)[C@H]3SC2(C)C)c1
inactive: Potency [1] | Potency [13] | Potency [3] | Potency [10] | Potency [4] | Potency [14] | Potency [11] | Potency [12] | Potency [7] | Potency [8] | Potency [9]

COc1ccc2nc(SCc3ncc(C)c(OC)c3C)[nH]c2c1
inactive: Potency [1] | Potency [13] | Potency [3] | Potency [10] | Potency [4] | Potency [14] | Potency [5] | Potency [12] | Potency [6] | Potency [7] | Potency [8]
